This note sets out measurements from PubChem BioAssay (NCI).

Common to all, as to experiment: NCI-60 one-dose screen, 48 h (100 = growth as untreated, 0 = no growth, -100 = all killed)
Common to all, as to conditions: 10 µM unless noted

Experiment [1] relates to HCT-15 colon.
Experiment [2] concerns HT29 colon.
The subject of experiment [3] is SNB-75 CNS.
The subject of experiment [4] is SNB-19 CNS.
Experiment [5] has as its system U251 CNS.
In experiment [6] the test system is PC-3 prostate.
The test system of experiment [7] is SK-MEL-5 melanoma.
The subject of experiment [8] is UACC-62 melanoma.
Experiment [9] relates to LOX IMVI melanoma.
Experiment [10] relates to SK-MEL-28 melanoma.
In experiment [11] the test system is SK-MEL-2 melanoma.
Experiment [12] relates to EKVX NSCLC.
The test system of experiment [13] is SN12C renal.
In experiment [14] the test system is UO-31 renal.
Experiment [15] relates to TK-10 renal.
Experiment [16] deals with ACHN renal.
Experiment [17] concerns CAKI-1 renal.
The test system of experiment [18] is A498 renal.
Experiment [19] deals with CCRF-CEM leukemia.
The test system of experiment [20] is MOLT-4 leukemia.

The panel holds about 83,000 compounds, 20% with a hit somewhere; the sample as a whole holds those more often.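 Method: cells in 96-well plates; compound added at one concentration; 48 h incubation; percent growth measured; values under 10 scored active.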 A number with no mark means an inactive call. Calls of active or inactive are those of the source.

Take `Cn1c(O)c(C=NCCN=Cc2c(O)n(C)c(=O)n(C)c2=O)c(=O)n(C)c1=O`: the growth was 107% in experiment [1]; 97.1% in experiment [2]; 88.3% in experiment [3]; 97.6% in experiment [4]; 102% in experiment [5]; 90.4% in experiment [6]. Also, the growth in [7] is 98.7%; in [8], 84.1%; in experiment [9] it was 93.2%; in experiment [10] it was 109%; in experiment [11], 120%; in [12], 102%. Also, the growth in experiment [13] is 95.6%; in experiment [14], 84.7%; in [15], 116%; in experiment [16] it was 101%; in experiment [17], 94.4%; in experiment [18] it was 127%. Besides, the growth was 7.42% (active) in experiment [19] and -46.6% (active) in experiment [20].

Regarding `COc1ccc(C(=O)Nc2ncc(Cc3ccc(F)cc3)s2)cc1`, the growth in experiment [1] is 11.5%; in [2] it was 9.92% (active); in experiment [3], 23.9%; in experiment [4], 31.2%; in experiment [5], 28.6%; in [6], 27.6%. The growth in experiment [7] is -4.84% (active); in experiment [8] it was 30.1%; in experiment [9], 20%; in [10] it was 48.7%; in experiment [11], 30.7%; in experiment [12], 38.4%. Further, the growth was 25.1% in experiment [13]; 39.8% in [14]; 63.7% in [15]; 28.3% in experiment [16]; 22.3% in experiment [17]; -12.4% (active) in experiment [18]. For the same compound, the growth in experiment [19] was 12.3%; in [20], 14.8%.

With `O=c1oc2ccc([N+](=O)[O-])cc2cc1Br`, the growth in experiment [1] is 100%; in [2] it was 102%; in experiment [3], 86.6%; in experiment [4], 108%; in experiment [5], 101%; in [6], 96.8%. The growth in experiment [7] is 102%; in experiment [8] it was 101%; in [9], 97.2%; in [10], 107%; in experiment [11], 106%; in experiment [12], 102%. Besides, the growth in experiment [13] was 105%; in experiment [14], 88.5%; in [15], 105%; in [16], 117%; in experiment [17], 94.5%; in [18], 99.7%. Besides, the results for the growth in experiment [19] and in [20] were 109% and 98.5%, respectively.

For `CC(C)n1cnc2c(=S)nc[nH]c21`, the growth in [1] is 102%; in experiment [2], 118%; in experiment [3] it was 117%; in experiment [4] it was 107%; in [5] it was 98.9%; in experiment [6] it was 98.7%. The growth is 103% in experiment [7]; 110% in experiment [8]; 93.7% in experiment [9]; 131% in [10]; 114% in [11]; 98% in experiment [12]. The growth was 108% in experiment [13]; 92% in experiment [14]; 109% in experiment [15]; 93.7% in [16]; 73.1% in [17]; 127% in experiment [18]. The growth was 90.9% in experiment [19] and 56.6% in [20].

With `C=CCc1c(O)c(C(=O)/C=C/c2ccc(Cl)cc2)c(OC)c2ccoc12`, the growth in experiment [1] was 41.3%; in [2] it was 36.6%; in [3], 80.1%; in experiment [4], 63.2%; in experiment [5], 37.7%; in [6] it was 30.9%. For the same compound, the growth in experiment [7] is 52.6%; in [8] it was 48.1%; in [9] it was 34.8%; in [10], 63.5%; in [11], 15.7%; in [12] it was 56.3%. Further, the growth was 57.2% in [13]; 51.4% in [14]; 57.2% in [15]; 55% in [16]; 19.5% in experiment [17]; 46.9% in experiment [18]. Moreover, the growth was 21.4% in experiment [19] and 15.3% in experiment [20].

In the case of `Cc1ccc(-n2c(=S)[nH]c3sc4c(c3c2=O)CCC(=O)C4)cc1`, the growth was 25% in [1]; 55.9% in [2]; 28.1% in experiment [3]; 30.9% in experiment [4]; 36.7% in experiment [5]; 41% in [6]. Moreover, the growth was 26.7% in experiment [7]; 10.3% in [8]; 36.3% in experiment [9]; 53% in [10]; 39.6% in experiment [11]; 93.7% in experiment [12]. Also, the growth in [13] is 40.3%; in experiment [14], 43.8%; in experiment [15] it was 83.5%; in experiment [16] it was 39.4%; in [17], 28.6%; in experiment [18] it was 109%. The growth in experiment [19] is 20.8%; in experiment [20], 48.9%.

Take `O=C(OCc1ccc2cccc(O)c2n1)N1CCN(C(=O)c2cc3cc(F)ccc3[nH]2)CC1`: the growth in [1] is -36.4% (active); in experiment [2], -70.4% (active); in experiment [3], -45.2% (active); in experiment [4], 47.1%; in experiment [5] it was -87.2% (active); in [6] it was -43.9% (active). The growth in [7] is -79.6% (active); in [8], -93.8% (active); in [9] it was -91.8% (active); in experiment [10] it was -91.2% (active); in experiment [11], -59.7% (active); in experiment [12], -87.8% (active). Besides, the growth in experiment [13] is -90.8% (active); in [14], -100% (active); in experiment [15], -97.1% (active); in experiment [16] it was -99.8% (active); in experiment [17], -97.8% (active); in experiment [18], 17.5%. Also, the growth was 3.76% (active) in experiment [19] and -16.9% (active) in experiment [20].

As to `Cc1ccc(/C=N/Nc2nc(Nc3ccccc3)nc(-n3nc(C)cc3C)n2)cc1`, the growth was 25.2% in experiment [1]; 32.7% in [2]; 83.4% in experiment [3]; 74.4% in experiment [4]; 33.8% in [5]; 31.1% in experiment [6]. Also, the growth was -12.6% (active) in [7]; 44.9% in experiment [8]; 32.6% in experiment [9]; 68.6% in experiment [10]; 32.6% in experiment [11]; 27.3% in experiment [12]. Besides, the growth in experiment [13] was 48.9%; in experiment [14], 20.1%; in experiment [15] it was 3.47% (active); in experiment [16], 35.5%; in experiment [17], -21.1% (active); in [18], 58.5%. Besides, the results for the growth in experiment [19] and in experiment [20] were 41% and 42.3%, respectively.

In the case of `COc1ccccc1Nc1nc2c(s1)C1=CC[C@H]3[C@@H]4CC[C@H]([C@H](C)CCCC(C)C)[C@@]4(C)CC[C@@H]3[C@@]1(C)CC2`, the growth is 103% in experiment [1]; 101% in experiment [2]; 97.6% in experiment [3]; 104% in experiment [4]; 113% in experiment [5]; 92.7% in [6]. The growth in [7] is 100%; in experiment [8], 96.7%; in [9], 94%; in [10], 110%; in experiment [11], 115%; in experiment [12] it was 105%. The growth is 99.6% in experiment [13]; 73.5% in experiment [14]; 117% in [15]; 104% in [16]; 90.5% in experiment [17]; 132% in experiment [18]. The growth in [19] is 109%; in experiment [20], 104%.

For the compound `O=C1/C(=C\c2cn(-c3ccccc3)nc2-c2ccc(-c3cccs3)cc2)CCc2ccccc21`, the growth is 37.8% in experiment [1]; 29.5% in [2]; 45.8% in experiment [3]; 61% in [4]; 66.2% in experiment [5]; 78.1% in [6]. Besides, the growth in [7] is 66%; in experiment [8], 47.7%; in [9] it was 56.9%; in [10], 68.8%; in experiment [11], 70.4%; in experiment [12], 68.5%. Further, the growth is 66.8% in experiment [13]; 54.2% in experiment [14]; 101% in [15]; 79.5% in [16]; 41.2% in experiment [17]; 10.3% in experiment [18]. Besides, the growth in [19] was 48%; in experiment [20] it was 49.1%.

Turning to `CC(O)c1cnc(/C=C2\SC(=S)N(Cc3ccccc3)C2=O)s1` (stereo not given), the growth was 83.6% in experiment [1]; -8.15% (active) in experiment [2]; 85.2% in experiment [3]; 97.9% in experiment [4]; 54.9% in experiment [5]; 34% in experiment [6]. The growth was 88.8% in [7]; 90.3% in experiment [8]; 41.2% in [9]; 89.3% in experiment [10]; 69.1% in [11]; 98.1% in experiment [12]. The growth was 95.5% in [13]; 93.5% in experiment [14]; -18.5% (active) in experiment [15]; 88.2% in experiment [16]; 87.8% in experiment [17]; 104% in [18]. Besides, the growth in experiment [19] is 18.8%; in experiment [20], 58.1%.

On to `N#C/C(=C\c1ccc(-c2ccc(Cl)cc2)o1)C(=O)Nc1ncc(Cc2ccc(Cl)cc2)s1`, for which the growth in [1] was 37.6%; in experiment [2], 62.4%; in experiment [3], -31.1% (active); in experiment [4], 79.1%; in experiment [5], -33.9% (active); in experiment [6] it was 28.8%. Further, the growth in [7] was 94.7%; in [8], 46.1%; in experiment [9], 15.5%; in experiment [10] it was 34.2%; in experiment [11], 95.4%; in experiment [12] it was 33.7%. For the same compound, the growth in experiment [13] is -0.639% (active); in [14], 42.1%; in experiment [15], 19.8%; in experiment [16], 5.97% (active); in experiment [17], 39.1%; in experiment [18], 69.9%. Moreover, the growth was 41.4% in experiment [19] and 78.3% in experiment [20].

In the case of `Cc1ccc(C(C(N)=O)C(C(N)=O)c2ccccc2)cc1` (stereo not given), the growth in experiment [1] is 110%; in experiment [2] it was 109%; in [3], 114%; in experiment [4] it was 109%; in experiment [5] it was 104%; in [6], 105%. Further, the growth in [7] was 117%; in experiment [8], 119%; in [9], 108%; in experiment [10], 123%; in [11] it was 105%; in experiment [12], 113%. In addition, the growth in experiment [13] was 112%; in experiment [14] it was 108%; in [15], 101%; in [16] it was 115%; in experiment [17] it was 101%; in experiment [18] it was 116%. In addition, the results for the growth in experiment [19] and in [20] were 93.4% and 100%, respectively.

With `CC(C)(C)n1cc(-c2ccnc(NCCNS(=O)(=O)c3cccc(F)c3)c2)c(-c2ccccc2)n1`, the growth is 62.5% in [1]; 41.4% in experiment [2]; 85.2% in [3]; 89.3% in experiment [4]; 67.5% in experiment [5]; 80.3% in [6]. For the same compound, the growth in [7] was 72.3%; in [8], 81.7%; in experiment [9], 85.1%; in experiment [10] it was 102%; in [11], 105%; in experiment [12], 70.6%. For the same compound, the growth in experiment [13] is 90.1%; in experiment [14] it was 67%; in experiment [15] it was 105%; in experiment [16], 99.5%; in [17] it was 90.4%; in experiment [18] it was 27.1%. Besides, the results for the growth in [19] and in [20] were 93.8% and 74.4%, respectively.
